We go through eleven molecules from PubChem BioAssay (NCATS).

Structures are written as SMILES. Inconclusive results are not listed. Calls of active or inactive are those of the source. Calls follow the shape of the dose curve; as a rule, active = well fitted inhibition curve with a large enough effect; inconclusive = small, poorly fitted or top-dose-only effect; inactive = no such curve, though single readings can be large or run the other way.
% is scaled to controls: 0 for no effect and ±100 for the full control effect; potency is read from the fitted curve at half-maximal effect.

In this assay the test system is Zika virus NS2B-NS3 protease (unlinked complex). The assay can be described thus: Primary screen GU Rhodamine qHTS for Zika virus inhibitors: Unlinked NS2B-NS3 protease assay (AID 1347159). Also: nearly all actives have a fitted effect of over 60% in size. Conditions: Recombinant ZIKV NS2B-NS3 protease, Rhodamine110 substrate fluorescence; series mostly up to 107 µM; activity change, negative = inhibition: at the top concentration. The procedure, abridged:
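Buffer 10 mM Tris-HCl pH 8.0, 0.01% Tween 20. Unlinked protease 25 nM; compound preincubation 15 min, RT, protected from light. Substrate Rhod110, 1.5 microM; ~15% conversion in 15 min.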
For orientation: In qHTS, concentration-response curves come from the screen itself.
In the case of `O=C(O)CC1CC(c2ccccc2)=NO1` (stereo unspecified), the “activity change, negative = inhibition” value is 0% [at 32.5 µM] (inactive).

With `CN1[C@@H]2CC[C@H]1CC(OC(=O)C(CO)c1ccccc1)C2` (stereo partly specified), the “activity change, negative = inhibition” value is 36.4% (inactive).

For `CCNC(=O)[C@H]1O[C@@H](n2cnc3c(N)nc(NCCc4ccc(CCC(=O)O)cc4)nc32)[C@H](O)[C@@H]1O`, the “activity change, negative = inhibition” value was 57.4% (inactive).

With `COc1ccc(/C=C/C(=O)Nc2ccccc2C(=O)O)cc1OC`, the “activity change, negative = inhibition” value was 0% (inactive).

For `COC(=O)[C@H]1[C@H]2C[C@@H]3c4[nH]c5cc(OC)ccc5c4CCN3C[C@H]2C[C@@H](OC(=O)/C=C/c2cc(OC)c(OC)c(OC)c2)[C@@H]1OC`, the “activity change, negative = inhibition” value was 55.3% [at 32.5 µM] (inactive).

As to `CC1(C)S[C@@H]2[C@H](NC(=O)[C@H](NC(=O)N3CCN(S(C)(=O)=O)C3=O)c3ccccc3)C(=O)N2[C@H]1C(=O)O`, the “activity change, negative = inhibition” value is 23.1% (inactive).

Turning to `COc1cc(/C=C/C(=O)N2CCN(CC(=O)N3CCCC3)CC2)cc(OC)c1OC`, the “activity change, negative = inhibition” value was 27.7% (inactive).

Regarding `CC1(C)S[C@@H]2[C@H](NC(=O)[C@H](N)c3ccc(O)cc3)C(=O)N2[C@H]1C(=O)O`, the “activity change, negative = inhibition” value was 0% (inactive).

On to `C[C@H](O)[C@H](O)[C@H]1CNc2nc(N)[nH]c(=O)c2N1`, for which the “activity change, negative = inhibition” value was 0% (inactive).

For `CC(=O)O[C@H]1C[C@@]2(C)[C@@H](C[C@@H](O)[C@H]3[C@@]4(C)CC[C@@H](O)[C@@H](C)[C@@H]4CC[C@@]32C)/C1=C(\CCC=C(C)C)C(=O)O`, the “activity change, negative = inhibition” value was 13.8% (inactive).

Consider `CC1(C)[C@@H](O)CC[C@]2(C)[C@H]3C(=O)C=C4[C@@H]5C[C@@](C)(C(=O)O)CC[C@]5(C)CC[C@@]4(C)[C@]3(C)CC[C@@H]12`, for which the Potency was 17.8 µM (active).
